A selection: hits, their analogues and other compounds. The true share with any hit is near 11%.
BAZ2B inh: inhibitors of human BAZ2B bromodomain | Potency, µM (series often up to 114 µM), actives largely listed as inhibitors | AlphaScreen BAZ2B-H3K14Ac peptide displacement | 360,000 tested, 4.4% active; note: nearly all actives have a fitted effect of over 60% in size
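BAZ2B (50 nM) with biotin-H3(5-23)K14Ac peptide (50 nM) in PBS pH 7.4, 0.01% Tween-20, preformed 30 min, then compound 30 min at room temperature; top concentration 110uM. AlphaScreen streptavidin donor/nickel chelate acceptor beads (10 ug/mL final), 20 min dark, signal read.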
HP1b chromo inh: HP1-beta chromodomain-methylated histone interaction inhibition; P83916; AlphaScreen HP1-beta / biotin-H3K9me3 peptide binding; Potency, µM (series often up to 114 µM), most hits filed as inhibitors; 390,000 tested, 0.56% active; note: nearly all actives have a fitted effect of over 70% in size
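HP1-beta protein (50 nM final) preincubated 30 min at room temperature with biotinylated H3(1-18)K9me3 peptide (50 nM) in PBS pH 7.4, 0.01% Tween-20, then compound added for 30 min. AlphaScreen streptavidin donor/nickel chelate acceptor beads (10 ug/mL final), 30 min dark, luminescence read.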
PI5P4K alpha inh: inhibitors of human PI5P4K alpha. P48426. PI5P4Kalpha enzyme, ADP-Glo luminescence, 60 min; hits give low values. max response, %. 330,000 tested, 1.2% active; active = max response of -50% or lower; inconclusive = between -30% and -50%; inactive = -30% or higher; note: value at the top dose of about 77 µM
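Human PI5P4Kalpha with substrate in 0.038 M HEPES pH 7.4, 0.28 mM EGTA, 0.1% CHAPS, 5% DMSO; reaction started with 5 microM ATP (final), 60 min at room temperature. ADP formed read by ADP-Glo luminescence.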
G9a block: blocks human histone lysine methyltransferase G9a. 350,000 tested, 8.8% active. G9a H3K9 monomethylation, AlphaScreen, 2 h. AID 504332. Potency, µM (top dose mostly 102 µM), hits mostly inhibitors; note: nearly all actives have a fitted effect of over 75% in size
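G9a (20 nM) was preincubated 15 min with compound, then reacted 2 h at room temperature with 500 nM biotin-H3K9 peptide and 20 µM SAM. Monomethyl-H3K9 detected by AlphaScreen using anti-H3K9me1 antibody.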
JMJD2A Tudor inh: JMJD2A Tudor domain (human) inhibition. AlphaScreen JMJD2A-Tudor / H3K4me3 peptide binding. 390,000 tested, 4.4% active. O75164. Potency, µM (series often up to 114 µM), hits mostly inhibitors. AID 504339; note: nearly all actives have a fitted effect of over 50% in size
Target sequence (O75164 whole entry, looked up, the tested form may be a part): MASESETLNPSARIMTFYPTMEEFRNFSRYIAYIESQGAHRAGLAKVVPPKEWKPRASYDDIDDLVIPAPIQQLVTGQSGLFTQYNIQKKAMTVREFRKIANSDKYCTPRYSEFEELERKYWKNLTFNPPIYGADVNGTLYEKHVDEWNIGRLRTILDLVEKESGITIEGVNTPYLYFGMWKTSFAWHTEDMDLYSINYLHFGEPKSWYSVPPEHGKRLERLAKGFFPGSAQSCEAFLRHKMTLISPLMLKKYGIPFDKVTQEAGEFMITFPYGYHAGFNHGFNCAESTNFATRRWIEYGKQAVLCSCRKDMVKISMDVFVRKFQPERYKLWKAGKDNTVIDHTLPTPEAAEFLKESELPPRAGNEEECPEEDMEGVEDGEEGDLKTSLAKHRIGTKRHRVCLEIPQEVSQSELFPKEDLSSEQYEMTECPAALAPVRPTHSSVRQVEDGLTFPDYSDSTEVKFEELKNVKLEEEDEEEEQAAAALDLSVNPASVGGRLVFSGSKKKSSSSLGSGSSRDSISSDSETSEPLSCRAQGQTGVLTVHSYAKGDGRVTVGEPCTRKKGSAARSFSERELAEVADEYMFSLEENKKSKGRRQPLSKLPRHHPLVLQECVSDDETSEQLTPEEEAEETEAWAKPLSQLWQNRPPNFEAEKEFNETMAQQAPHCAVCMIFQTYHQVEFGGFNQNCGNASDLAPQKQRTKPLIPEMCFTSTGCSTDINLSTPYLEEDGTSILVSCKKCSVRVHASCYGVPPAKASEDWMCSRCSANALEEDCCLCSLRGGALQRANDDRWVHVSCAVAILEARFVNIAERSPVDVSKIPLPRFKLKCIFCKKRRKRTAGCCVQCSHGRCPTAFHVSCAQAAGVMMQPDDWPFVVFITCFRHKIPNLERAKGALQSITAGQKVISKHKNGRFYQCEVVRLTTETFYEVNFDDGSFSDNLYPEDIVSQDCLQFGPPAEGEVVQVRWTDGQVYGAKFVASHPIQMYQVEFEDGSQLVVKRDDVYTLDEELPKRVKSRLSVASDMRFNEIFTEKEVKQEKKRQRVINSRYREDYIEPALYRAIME
L3MBTL1 block: blocks human L3MBTL1 | AlphaScreen L3MBTL1–H3K9me1 peptide binding | AID 485360 | 230,000 tested, 0.66% active | Q9Y468 | Potency, µM (series often up to 57.1 µM), usual class: inhibitors; note: nearly all actives have a fitted effect of over 60% in size
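AlphaScreen assay: L3MBTL1 (50 nM final) was preincubated 30 min at room temperature with biotinylated H3(1-15)K9me1 peptide (75 nM final), then 30 min with library compounds; streptavidin donor and nickel chelate acceptor beads (10 ug/mL final) added, 30 min dark.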
Of the large screens only hits and unclear results are named; the others gave an inactive call. Unless noted, calls come from the whole dose curve; as a rule, active = well fitted inhibition curve with a large enough effect; inconclusive = small, poorly fitted or top-dose-only effect; inactive = no such curve, though single readings can be large or run the other way.

Cc1[nH]c2ccccc2c1C1=CC(=O)C=CC1=O	HP1b chromo inh inconclusive, PI5P4K alpha inh -97.0, JMJD2A Tudor inh 3.16µM (no result: BAZ2B inh, G9a block, L3MBTL1 block)
Cc1cc(OC(C)C(=O)N2CCC(c3nc4ccccc4o3)CC2)ccc1Cl (stereo unspecified)	JMJD2A Tudor inh inconclusive (no result: PI5P4K alpha inh, L3MBTL1 block)
O=C1CSCc2nc3ccccc3n21	JMJD2A Tudor inh 20µM (no result: BAZ2B inh, G9a block, L3MBTL1 block)
O=C(O)c1ccccc1NS(=O)(=O)c1ccc(NN=Cc2cccc(Cl)c2)c([N+](=O)[O-])c1	HP1b chromo inh 79.4µM, PI5P4K alpha inh -65.9, JMJD2A Tudor inh 17.8µM (no result: BAZ2B inh, G9a block)
O=C(COc1ccccc1)Nc1sc2c(c1C(=O)Nc1ccccc1Cl)CCCCC2	G9a block inconclusive (no result: PI5P4K alpha inh, L3MBTL1 block)
COc1ccc(SCc2cc(=O)c3cc(Cl)ccc3[nH]2)cc1	none (no result: PI5P4K alpha inh, L3MBTL1 block)
Cc1ccc(-n2c(-c3ccccc3)c[nH]c2=S)cc1	G9a block 2.82µM, JMJD2A Tudor inh 11.2µM (no result: L3MBTL1 block)
CCOC(=O)c1cc2c(=O)n3ccccc3nc2n(C(C)C)c1=NC(=O)C(C)(C)Oc1ccc(Cl)cc1	none (no result: PI5P4K alpha inh, L3MBTL1 block)
CC(=O)c1cccc(-c2cnc3c(NC=O)cc(-c4ccc(C(=O)N5CCOCC5)cc4)cn23)c1	none (no result: BAZ2B inh, HP1b chromo inh, G9a block, JMJD2A Tudor inh, L3MBTL1 block)
COc1cccc(CN2CCNC(=O)C2CC(=O)NCc2cc(C(C)C)no2)c1 (stereo unspecified)	G9a block 50.1µM
Cc1ccc(-c2nn(-c3ccccc3)cc2/C=C(\C#N)C(=O)NCc2ccccc2)cc1	none
Cc1cccc(OCCn2nnc3sc4c(c3c2=O)CCCC4)c1	none (no result: PI5P4K alpha inh, L3MBTL1 block)
CC(C)CC(=O)NC(=S)Nc1ccccc1F	none (no result: L3MBTL1 block)
COc1ccc(-c2cc(C(F)(F)F)n3nc(C(=O)Nc4ccccc4SC)cc3n2)cc1OC	none (no result: PI5P4K alpha inh, L3MBTL1 block)
Cc1ccc(C(=O)NC(=S)NCC2CCCO2)cc1Br (stereo unspecified)	BAZ2B inh inconclusive, G9a block 45µM
CN(C(=O)CSc1n[nH]c(-c2cccs2)n1)C1CCS(=O)(=O)C1 (stereo unspecified)	G9a block 50µM
COC(=O)c1sc(-c2ccc(Cl)cc2)cc1NC(=O)COCC(=O)O	BAZ2B inh inconclusive, G9a block 56µM (no result: L3MBTL1 block)
Cc1cc(C)cc(C(=O)N2CC(=O)Nc3ccc(Br)cc3C2c2ccccc2)c1 (stereo unspecified)	none (no result: PI5P4K alpha inh, L3MBTL1 block)
CCN(CC)c1ccc(C=Nc2ccc(C)cc2)c(O)c1	G9a block inconclusive
CN1CCc2c(c3ccccc3n2C)C1	none
Cc1ccc(CNC(=O)Cn2c(=O)cc(-c3ccccc3)c3c(C)nn(C)c32)cc1	none (no result: PI5P4K alpha inh, L3MBTL1 block)
CC1(C)Cc2c(sc(NC(=O)c3ccccc3)c2C(=O)O)CO1	G9a block 44.7µM
COc1ccc(CNc2ncc(-c3ccc(F)cc3)n2C)c2ccccc12	BAZ2B inh 50.1µM, HP1b chromo inh inconclusive, G9a block 10µM, JMJD2A Tudor inh 20µM
CN(CC(=O)NCc1ccc(Cl)cc1)S(=O)(=O)c1ccc2c(c1)c(=O)n(C)c(=O)n2C	none (no result: PI5P4K alpha inh, L3MBTL1 block)
CCCCC(O)C(=O)Nc1cc(C(F)(F)F)ccc1Cl (stereo unspecified)	none (no result: BAZ2B inh, HP1b chromo inh, PI5P4K alpha inh, G9a block, L3MBTL1 block)
Cn1c(C(=O)N2CCOCC2)cnc1Sc1ncc(C(F)(F)F)cc1Cl	BAZ2B inh inconclusive (no result: L3MBTL1 block)
CCSc1ncc(Cl)c(C(=O)Nc2sc3c(c2C(=O)NCCCOC)CCCC3)n1	none (no result: PI5P4K alpha inh, L3MBTL1 block)
O=C(NCCc1ccccc1)c1cc2sccc2n1Cc1ccccc1	BAZ2B inh 89.1µM, JMJD2A Tudor inh inconclusive
NC(=Nc1ccc(N)cc1)C(N)=Nc1ccc(N)cc1	BAZ2B inh 5.6µM, G9a block inconclusive, JMJD2A Tudor inh 25µM, L3MBTL1 block 32µM
CCCc1ccc(OCc2ccc(C(=O)Nc3ccccc3C(=O)OC)o2)cc1	none (no result: PI5P4K alpha inh, L3MBTL1 block)
C=CCn1c(-c2cccc(OC)c2OC)n[nH]c1=S	G9a block 20µM, JMJD2A Tudor inh 7.94µM
COc1ccc(-c2nc(CSCC(=O)NC3CCCc4ccccc43)c(C)o2)cc1OC (stereo unspecified)	BAZ2B inh inconclusive, G9a block 44.7µM, JMJD2A Tudor inh inconclusive (no result: L3MBTL1 block)
O=C(CN1C(=O)COc2ccc(S(=O)(=O)N3CCCCCC3)cc21)N1CCN(c2ccc(F)cc2)CC1	none (no result: PI5P4K alpha inh, L3MBTL1 block)
Cc1sc2ncnc(SCC(=O)NC(C)(C)C)c2c1C	none
